# Experimental data taken from PubChem BioAssay (NCATS).
# Results filed as inconclusive are left out. Where a call stands in place of a potency, no number is given. The source made the active and inactive calls. Calls come from the whole dose curve; as a rule, active = well fitted cell-killing curve with a large enough effect; inconclusive = small, poorly fitted or top-dose-only effect, or effect the other way; inactive = no such curve, though single readings can be large or run the other way.
# Experiment: Viability qHTS for spleen associated tyrosine kinase inhibitor (SYKi) naive MV4-11 cells (AID 1963823); note: nearly all actives have a fitted effect of over 40% in size
# Settings: MV4-11 AML viability, CellTiter-Glo luminescence, 72 h; series mostly up to 45 µM
# Summary of the method: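 In this viability screen, compounds acted on SYK inhibitor naive MV4-11 cells for three days (72 hr, 37 C). Remaining viable cells were measured by CellTiter-Glo luminescence following a 10 min room-temperature development.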
# Potency is the fitted concentration of half-maximal effect.
SMILES,Potency,viability (% of control)
C[C@@H]1C[C@H]2OC(=O)[C@@]3(C)CCC[C@](C)(C23)[C@@]1(O)CCC1=CC(=O)OC1O (some centres undefined),inactive,–
C/C=C1/[C@H](O[C@@H]2O[C@H](CO)[C@@H](O)[C@H](O)[C@H]2O)OC=C(C(=O)OC)[C@H]1CC(=O)OCCc1ccc(OC(=O)C[C@@H]2C(C(=O)OC)=CO[C@@H](O[C@@H]3O[C@H](CO)[C@@H](O)[C@H](O)[C@H]3O)/C2=C/C)cc1,–,67.3% [at 9.25 µM] (inactive)
COc1cc(-c2ncn(/C=C\C(=O)OC(C)C)n2)cc(C(F)(F)F)c1,103 nM (active),–
COc1ccc(-c2ccccc2)cc1NS(=O)(=O)c1cc(Cl)cc(Cl)c1O,inactive,–
C=C(COC(=O)CC(C)C)C1Cc2cc(C(C)=O)ccc2O1 (centres undefined),inactive,–
C=C(C)C(=O)OC1CC(CO)CCC/C(CO)=C/C2OC(=O)C(=C)C21 (centres undefined),1610 nM (active),–
COc1cc(Nc2nc3c(s2)CCCC3c2ccccc2)ccc1-n1cnc(C)c1 (centres undefined),–,89.8% [at 9.25 µM] (inactive)
CC(NC(=O)Cc1cc(F)cc(F)c1)C(=O)NC1C(=O)N(C)c2ccccc2-c2ccccc21 (centres undefined),5170 nM (active),–
O=C1[C@H](O[C@@H]2O[C@H](CO)[C@@H](O)[C@H](O)[C@H]2O)Oc2ccccc2N1O,inactive,–
C[C@@H]1O[C@@H](O[C@H]2[C@H](O[C@H]3CC[C@@]4(C)C(CC[C@]5(C)C4CC=C4[C@@H]6CC(C)(C)CC[C@]6(C(=O)O[C@@H]6OC[C@H](O)[C@H](O)[C@H]6O[C@@H]6O[C@@H](C)[C@H](O[C@@H]7O[C@H](CO)[C@@H](O)[C@H](O)[C@H]7O)[C@H](O)[C@H]6O)[C@H](O)C[C@]45C)C3(C)C)O[C@H](CO)[C@@H](O[C@@H]3OC[C@@H](O)[C@H](O)[C@H]3O)[C@@H]2O)[C@H](O)[C@H](O)[C@H]1O (some centres undefined),–,79.8% [at 9.25 µM] (inactive)
CC(=O)/C=C/C1C(C)CC(O[C@@H]2O[C@H](CO)[C@@H](O)[C@H](O)[C@H]2O)CC1(C)C (some centres undefined),inactive,–
O=C(Nc1cnc(Cl)nc1)c1ccc(F)c(F)c1,inactive,–
COC(=O)c1c(C)cc(OC(=O)c2c(C)cc(OC)cc2OC)cc1O[C@@H]1O[C@H](CO)[C@@H](O)[C@H](O)[C@H]1O,inactive,–
C/C(=C\CO[C@@H]1O[C@H](CO[C@H]2OC[C@](O)(CO)[C@H]2O)[C@@H](O)[C@H](O)[C@H]1O)C(C)(C)O,inactive,–
C[C@@H]1CC[C@]2(C(=O)O)CC[C@]3(C)C(=CCC4[C@@]5(C)C[C@@H](O)[C@H](O)[C@@](C)(CO)C5CC[C@]43C)C2[C@H]1C (some centres undefined),inactive,–
O=C(/C=C/c1ccc(O)c(O)c1)O[C@@H]1[C@@H](O)[C@H](OC2CCCCC2O)O[C@H](CO)[C@H]1O (some centres undefined),inactive,–
COC(=O)c1cc(OC)cc(OC)c1C(=O)c1c(OC)cc2c(c1O)C1CCCC(C)(O2)O1 (centres undefined),inactive,–
CC1CCC2C(C)(C)C(O)C(O)CC2(C)C12Cc1c(O)cc(CO)c(C=O)c1O2 (centres undefined),inactive,–
CCC1OC(=O)C(C)CC(C)C(=O)/C(C)=C/C(C)C(=O)/C=C/C1(C)O (centres undefined),inactive,–
CC1CCC2C(C)(C)C(O)CCC2(C)C12Cc1c(O)cc3c(c1O2)CN(C(CCCN=C(N)N)C(=O)O)C3=O (centres undefined),3170 nM (active),–
CC1(C)CC[C@]2(C(=O)O[C@@H]3O[C@H](CO[C@@H]4O[C@H](CO)[C@@H](O)[C@H](O)[C@H]4O[C@@H]4O[C@H](CO)[C@H](O)[C@H](O)[C@H]4O)[C@@H](O)[C@H](O[C@@H]4O[C@H](CO)[C@@H](O)[C@H](O)[C@H]4O)[C@H]3O)CC[C@]3(C)C(=CCC4[C@@]5(C)CC[C@H](O[C@@H]6OC[C@@H](O)[C@H](O)[C@H]6O)[C@@](C)(C(=O)O)C5CC[C@]43C)[C@@H]2C1 (some centres undefined),–,76.7% [at 9.25 µM] (inactive)
C=CC(C)(O)CC/C=C(/C)C(=O)OC1C(OC2OCC(OC3OC(CO)C(O)C(O)C3O)C(OC3OCC(O)C(OC4OC(C)C(O)C(O)C4O)C3O)C2O)COC(OC(=O)C23CCC(C)(C)CC2C2=CCC4C5(C)CCC(OC6OC(CO)C(OC7OC(CO)C(O)C(OC8OCC(O)C(O)C8O)C7O)C(O)C6O)C(C)(C)C5CCC4(C)C2(C)CC3O)C1O (centres undefined),–,68.9% [at 4.97 µM] (inactive)
COc1c(C)c(OCC(O)C(C)(C)O)cc2c1COC2=O (centres undefined),inactive,–
OC[C@H]1O[C@@H](Oc2cc(O)c3c(c2)O[C@@H](c2ccc(O)cc2)[C@H](O)C3)[C@H](O)[C@@H](O)[C@@H]1O,inactive,–
